In PubChem BioAssay (NCATS):
Records with an inconclusive call do not appear. Calls of active or inactive are those of the source. Unless noted, calls follow the shape of the dose curve; as a rule, active = well fitted curve in the direction sought with a large enough effect; inconclusive = small, poorly fitted or top-dose-only effect, or another doubt; inactive = no such curve, though single readings can be large; an effect the other way counts as inactive or inconclusive.

How the values were obtained:
[1] = qHTS for Inhibitors of Plasmodium falciparum (DD2) proliferation (AID 504314);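 also: parasite DNA measured by SYBR Green fluorescence after red cell lysis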; conditions: P. falciparum Dd2 in erythrocytes, SYBR Green growth, 72 h; series mostly up to 6.11 µM
Outline: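 SYBR Green growth assay: 72 h compound exposure of infected red cells (2.5% hematocrit, 0.3% parasitemia), then lysis and overnight dye staining, fluorescence 485/535 nm. Values scaled between DMSO and 0.29 uM artemisinin controls.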

[2] = qHTS for Inhibitors of Plasmodium falciparum (GB4) proliferation (AID 504315); also: nearly all actives have a fitted effect of over 50% in size; conditions: P. falciparum GB4 in erythrocytes, SYBR Green DNA, 72 h; series mostly up to 6.7 µM
Outline: (§1)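 Parasite growth measured as SYBR Green DNA fluorescence (ex 485, em 535 nm) after overnight lysis following 72 h culture at 37 °C, 0.3% parasitemia, 2.5% hematocrit. Values normalized against DMSO and 0.29 uM artemisinin controls, with plate-stack correction.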

[3] = qHTS for Inhibitors of Plasmodium falciparum (7G8) proliferation (AID 504316); also: nearly all actives have a fitted effect of over 65% in size; conditions: P. falciparum 7G8 in erythrocytes, SYBR Green DNA, 72 h; series mostly up to 6.7 µM
Outline: as §1

[4] = qHTS for Inhibitors of Plasmodium falciparum (HB3) proliferation (AID 504318); also: nearly all actives have a fitted effect of over 60% in size; conditions: P. falciparum HB3 in erythrocytes, SYBR Green DNA, 72 h; series mostly up to 7.21 µM
Outline: as §1

[5] = qHTS for Inhibitors of Plasmodium falciparum (CP250) proliferation (AID 504320); conditions: P. falciparum CP250 in erythrocytes, SYBR Green DNA, 72 h; series mostly up to 6.7 µM
Outline: as §1

[6] = target: Glucocorticoid receptor (Homo sapiens) (UniProt P04150); test: GR-GFP Redistribution (AID 450;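 active = compounds whose dose series gives a full or clear partial fitted curve of increased nuclear translocation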; also: potency is read from the fitted curve at half-maximal effect); conditions: U2OS GR-GFP nuclear translocation, laser cytometry, 2 h
Chain of Glucocorticoid receptor (Homo sapiens) (P04150 whole entry, looked up, the tested form may be a part): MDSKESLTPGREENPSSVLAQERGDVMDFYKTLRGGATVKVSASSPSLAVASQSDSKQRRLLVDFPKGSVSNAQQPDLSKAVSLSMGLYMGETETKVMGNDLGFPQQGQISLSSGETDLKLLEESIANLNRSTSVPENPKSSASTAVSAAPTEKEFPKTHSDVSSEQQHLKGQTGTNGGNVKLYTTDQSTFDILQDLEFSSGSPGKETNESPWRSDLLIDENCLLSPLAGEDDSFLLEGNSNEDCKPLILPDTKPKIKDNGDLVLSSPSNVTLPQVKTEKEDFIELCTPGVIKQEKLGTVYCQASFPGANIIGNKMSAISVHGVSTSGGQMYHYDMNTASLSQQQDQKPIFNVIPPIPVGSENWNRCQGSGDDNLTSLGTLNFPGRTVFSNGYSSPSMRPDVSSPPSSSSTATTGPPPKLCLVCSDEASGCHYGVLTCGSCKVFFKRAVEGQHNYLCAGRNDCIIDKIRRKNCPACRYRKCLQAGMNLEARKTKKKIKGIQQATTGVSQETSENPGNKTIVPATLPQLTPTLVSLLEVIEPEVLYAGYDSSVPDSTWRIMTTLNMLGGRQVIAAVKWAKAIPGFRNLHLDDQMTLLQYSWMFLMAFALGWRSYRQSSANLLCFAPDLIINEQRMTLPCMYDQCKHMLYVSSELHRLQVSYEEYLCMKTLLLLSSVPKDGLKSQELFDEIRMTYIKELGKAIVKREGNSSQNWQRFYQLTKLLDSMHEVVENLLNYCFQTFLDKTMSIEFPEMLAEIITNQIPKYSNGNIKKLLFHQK

[7] = target: Glucocorticoid receptor (Homo sapiens) (UniProt P04150); test: GR-EFC Redistribution (AID 451; calls by dose curve; also: potency is read from the fitted curve at half-maximal effect); conditions: CHO-K1 GR-EFC translocation, beta-gal luminescence, 2 h
Outline: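 CHO-K1 cells expressing nuclear EA and GR-ED fragments of b-gal; compounds titrated up to 46 uM final, 2 h at 37 C. GR nuclear translocation read as complemented b-gal luminescence after 1 h RT detection.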

[8] = target: Mitogen-activated protein kinase 10 (Mus musculus) (UniProt Q61831); test: JNK3 AlphaScreen Assay (AID 530; active = well fitted curve in either direction with a large enough effect, not every such curve was filed as active;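 also: kinase came from lysate of stimulated human HepG2 cells; signal reports phosphorylation of biotinylated GST-cJun 1-79 at Ser73 with 10 µM ATP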); conditions: JNK3 lysate, c-Jun phosphorylation; series mostly up to 57.1 µM
Outline: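 Activity was read by AlphaScreen after JNK3-containing HepG2 lysate (cytokine pre-activated) phosphorylated biotinylated GST-cJun with 10 uM ATP at room temperature. Phospho-Ser73 cJun antibody with Protein-A acceptor beads provided detection.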

[9] = target: 3',5'-cyclic-AMP phosphodiesterase 4B (Homo sapiens) (UniProt Q07343); test: qHTS Assay for Inhibitors of PDE-IV (AID 607; active = well fitted activation curve with a large enough effect in the main read-out, with a control signal flat, not every such curve was filed as active); conditions: HEK293 ACTOne CNG channel cells, membrane potential fluorescence; series mostly up to 22.9 µM
Chain of 3',5'-cyclic-AMP phosphodiesterase 4B (Homo sapiens) (Q07343 whole entry, looked up): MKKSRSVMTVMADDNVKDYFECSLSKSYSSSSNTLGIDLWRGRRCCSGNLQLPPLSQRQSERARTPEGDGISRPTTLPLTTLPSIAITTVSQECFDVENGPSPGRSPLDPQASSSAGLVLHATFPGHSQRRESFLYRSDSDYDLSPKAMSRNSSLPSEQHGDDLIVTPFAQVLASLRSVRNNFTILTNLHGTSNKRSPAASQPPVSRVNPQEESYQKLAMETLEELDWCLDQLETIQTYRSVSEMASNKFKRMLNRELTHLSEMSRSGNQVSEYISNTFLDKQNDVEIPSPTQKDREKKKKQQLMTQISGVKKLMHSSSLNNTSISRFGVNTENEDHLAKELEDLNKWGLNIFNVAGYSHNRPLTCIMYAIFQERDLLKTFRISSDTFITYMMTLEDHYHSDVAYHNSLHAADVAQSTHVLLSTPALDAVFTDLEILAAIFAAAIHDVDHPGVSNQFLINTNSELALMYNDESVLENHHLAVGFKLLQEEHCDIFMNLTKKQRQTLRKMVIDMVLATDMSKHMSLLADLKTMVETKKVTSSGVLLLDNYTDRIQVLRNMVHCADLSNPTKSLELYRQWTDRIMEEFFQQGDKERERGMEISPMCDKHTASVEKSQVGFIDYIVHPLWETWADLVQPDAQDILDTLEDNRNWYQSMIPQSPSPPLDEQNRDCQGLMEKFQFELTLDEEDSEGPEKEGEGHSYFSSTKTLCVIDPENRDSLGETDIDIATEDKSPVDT
Outline: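 Cell-based read-out of cAMP via a modified cyclic nucleotide-gated channel and membrane potential dye (535/590 nm) in HEK293 cells expressing PDE4 endogenously. Compounds tested up to 22.9 uM final; 100 uM RO 20-1724 reference.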

[10] = Primary qHTS for small molecule stabilizers of the endoplasmic reticulum resident proteome: Secreted ER Calcium Modulated Protein (SERCaMP) assay (AID 1508630); conditions: SH-SY5Y GLuc-SERCaMP (Gaussia luciferase released on ER calcium loss) secretion, thapsigargin, luminescence; series mostly up to 38.4 µM
Outline: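 The SH-SY5Y reporter protocol was run at 3 concentrations up to 38.3 uM (primary) or 11 concentrations (follow-up): 16 h compound, 100 nM thapsigargin for 4 h, then extracellular luciferase luminescence.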

[11] = target: Cytochrome P450 3A4 (Homo sapiens) (UniProt P08684); test: qHTS Assay for Activators of Cytochrome P450 3A4 (AID 885); conditions: recombinant CYP3A4, Luciferin-PPXE luminescence, 60 min; series mostly up to 57.1 µM; also: nearly all actives have a fitted effect of over 65% in size
Chain of Cytochrome P450 3A4 (Homo sapiens) (P08684 whole entry, looked up): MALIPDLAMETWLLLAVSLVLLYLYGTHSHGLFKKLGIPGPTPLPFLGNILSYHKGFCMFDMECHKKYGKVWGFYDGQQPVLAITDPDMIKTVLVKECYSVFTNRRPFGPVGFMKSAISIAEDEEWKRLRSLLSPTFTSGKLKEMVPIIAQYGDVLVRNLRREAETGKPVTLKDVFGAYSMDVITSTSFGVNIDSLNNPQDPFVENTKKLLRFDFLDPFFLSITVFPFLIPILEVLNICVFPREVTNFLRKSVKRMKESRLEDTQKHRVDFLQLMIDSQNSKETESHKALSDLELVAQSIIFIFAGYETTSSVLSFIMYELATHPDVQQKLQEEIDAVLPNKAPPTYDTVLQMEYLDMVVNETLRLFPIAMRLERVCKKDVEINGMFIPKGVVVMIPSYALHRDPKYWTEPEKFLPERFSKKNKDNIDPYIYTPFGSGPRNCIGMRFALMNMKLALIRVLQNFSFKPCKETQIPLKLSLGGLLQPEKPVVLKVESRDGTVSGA
Outline: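 Luminescent readout of luciferin formed from 25 uM Luciferin-PPXE (KM level) by 20 nM CYP3A4 in 200 mM KPO4, with 60 min NADPH-driven reaction at room temperature after 10 min compound exposure. Ketoconazole (57 uM) defined 100% inhibition.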

[12] = target: Ubiquitin carboxyl-terminal hydrolase 1 (Homo sapiens) (UniProt O94782); test: Inhibitors of USP1/UAF1: Pilot qHTS (AID 504865); conditions: purified USP1/UAF1, Ub-rhodamine cleavage fluorescence; series mostly up to 114 µM;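 also: rhodamine fluorescence freed from ubiquitin-rhodamine substrate followed over time; top concentration of the series differs between compounds; nearly all actives have a fitted effect of over 35% in size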
Chain of Ubiquitin carboxyl-terminal hydrolase 1 (Homo sapiens) (O94782 whole entry, looked up): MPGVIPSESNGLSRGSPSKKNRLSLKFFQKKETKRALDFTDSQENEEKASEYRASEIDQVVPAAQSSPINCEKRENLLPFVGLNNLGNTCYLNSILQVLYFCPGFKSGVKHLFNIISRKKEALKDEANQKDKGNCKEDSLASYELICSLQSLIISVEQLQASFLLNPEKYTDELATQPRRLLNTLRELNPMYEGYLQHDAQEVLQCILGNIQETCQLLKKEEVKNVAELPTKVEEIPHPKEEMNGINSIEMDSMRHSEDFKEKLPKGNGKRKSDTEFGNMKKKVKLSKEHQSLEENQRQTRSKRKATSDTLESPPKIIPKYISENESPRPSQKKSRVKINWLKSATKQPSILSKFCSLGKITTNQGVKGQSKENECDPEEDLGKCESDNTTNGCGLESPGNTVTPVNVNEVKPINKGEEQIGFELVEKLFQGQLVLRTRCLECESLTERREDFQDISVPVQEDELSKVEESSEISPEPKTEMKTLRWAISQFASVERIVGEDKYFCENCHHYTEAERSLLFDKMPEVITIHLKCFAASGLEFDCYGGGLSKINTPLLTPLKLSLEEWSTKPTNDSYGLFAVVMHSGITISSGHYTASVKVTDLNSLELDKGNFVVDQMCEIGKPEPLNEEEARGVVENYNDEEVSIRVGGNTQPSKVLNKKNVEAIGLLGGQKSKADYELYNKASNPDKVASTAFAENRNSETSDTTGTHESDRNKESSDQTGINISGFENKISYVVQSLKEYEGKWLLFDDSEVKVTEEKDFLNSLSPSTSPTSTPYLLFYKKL
Outline: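 USP1/UAF1 complex at 1 nM preincubated 15 min at room temperature with compound, then Ub-Rho substrate added at 150 nM final. Fluorescence (480/540 nm) read kinetically in 50 mM HEPES pH 7.8, 0.5 mM EDTA, 1 mM TCEP, 0.1 mg/ml BSA, 0.01% Tween-20.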

[13] = target: DNA dC->dU-editing enzyme APOBEC-3G (Homo sapiens) (UniProt Q9HC16); test: qHTS for inhibitors of Vif-A3G interactions: Validation (AID 588379); conditions: Vif-A3G protein interaction assay; series mostly up to 46.1 µM
Chain of DNA dC->dU-editing enzyme APOBEC-3G (Homo sapiens) (Q9HC16 whole entry, looked up): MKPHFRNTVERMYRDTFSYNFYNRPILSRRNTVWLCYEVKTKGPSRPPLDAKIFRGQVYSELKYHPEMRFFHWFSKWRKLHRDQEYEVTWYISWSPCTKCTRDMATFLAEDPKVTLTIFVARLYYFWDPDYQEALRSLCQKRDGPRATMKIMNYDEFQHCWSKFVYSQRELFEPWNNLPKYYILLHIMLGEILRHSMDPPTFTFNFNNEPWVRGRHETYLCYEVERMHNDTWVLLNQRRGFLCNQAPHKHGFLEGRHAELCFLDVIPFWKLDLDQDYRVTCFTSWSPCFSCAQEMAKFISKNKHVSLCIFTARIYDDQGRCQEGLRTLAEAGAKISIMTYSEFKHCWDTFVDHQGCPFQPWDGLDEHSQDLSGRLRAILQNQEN
Outline: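 Yellow fluorescence (Ex 488, Em 500-530) of Vif-coexpressing HeLa A3G-eYFP cells, scanned by Acumen cytometer, reports blocked A3G degradation. Cells plated at 700/well overnight at 37 deg C before compound addition, then a further overnight compound incubation at 37 deg C.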

Measured: Potency

COC(=O)C1=C2CCO[C@H]2[C@@H]2[C@@H](C)[C@H](OC)c3ccccc3[C@@H]12
inactive: [1] | [2] | [3] | [4] | [5]

CN(C(=O)Cc1ccc(Cl)c(Cl)c1)[C@H](CN1CCCC1)c1cccc(N=C=S)c1
inactive: [6] > 46 µM | [7] > 46 µM | [8] | [9] | [10]

COC(=O)[C@@]1(C=C2c3ccccc3[C@@H](OC)[C@@H]2C)[C@@H]2Oc3ccccc3[C@@H]21
inactive: [1] | [2] | [3] | [4] | [5]

COC(=O)C1(C)C2CC(C)C(c3ccccc32)N1C(=O)C(F)(F)F (stereo unspecified)
inactive: [1] | [2] | [3] | [4] | [5]

O=C1/C(=C\c2ccccc2)C[C@@]2(O)[C@H]3Cc4ccc(O)c5c4[C@@]2(CCN3CC2CC2)[C@@H]1O5
inactive: [6] > 46 µM | [7] > 46 µM | [11] | [12] | [13] | [10]

CCOC(=O)[C@]12C[C@]3(C)CCN(C(=O)N[C@@H]1c1ccccc1)[C@@H]32
inactive: [1] | [2] | [3] | [4] | [5]

COC(=O)[C@@H]1[C@@H](c2ccccc2)[C@H]2C(=O)c3c(OC)cc(OC)cc3O[C@@]12c1ccc(OC)cc1
inactive: [1] | [2] | [4] | [5]

CC(=O)[C@]12C[C@@H]3CCN(C(=O)N[C@@H]1c1ccccc1)[C@@]32C
inactive: [5]

COC(=O)[C@@]1(C=C[C@@H](C)[C@H](OC)c2ccccc2Br)[C@@H]2Oc3ccccc3[C@@H]21
inactive: [1] | [2] | [3] | [4] | [5]
